Experimental data reported in PubChem BioAssay (NCI).
This is part of a sample that, as a whole, favours compounds with a hit. Of some 83,000 tested, about 20% had one in any assay.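 Assay: single dose, 48 h. Readout: percent growth (0 = no net growth; negative = cell death). Active: <10.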 Unmarked numbers belong to inactive results. Active and inactive are the calls of the source.

test system: SK-MEL-28 melanoma; experiment: NCI-60 one-dose screen, 48 h (100 = growth as untreated, 0 = no growth, -100 = all killed); conditions: 10 µM unless noted

Question: Which growth does the source give for `COc1cc(-c2nn(-c3cccc(NC(=O)Nc4cc(C(F)(F)F)cc(C(F)(F)F)c4)c3)cc2-c2ccncc2)ccc1Cl` here?
Answer: -28.9% (active)

Question: `CCOC(=O)NNC(=S)Nc1ccccc1` was tested. Which growth did it give?
Answer: 106%

Question: For `N#Cc1c(-c2ccccc2)nc(SCC(=O)N2CCN(c3ccccc3)CC2)[nH]c1=O`, which growth is on record?
Answer: 116%

Question: For `Cc1cc(C(C)(C)C)ccc1S`, which growth is on record?
Answer: 104%

Question: `CCOC(=O)C1=C(C)NC(C)=C(C(=O)OCC)C1(C)C` was tested. Which growth did it give?
Answer: 102%

Question: How did the growth turn out when `COc1ccc(CNCCCN2C(=O)c3ccc4c5c(ccc(c35)C2=O)C(=O)N(CCCNCCCCNCCCN)C4=O)c(OC)c1OC` was run?
Answer: 29%

Question: For `O=C(Nc1ccncc1)C(=O)c1cn(S(=O)(=O)c2ccc(Br)cc2)c2ccccc12`, which growth is on record?
Answer: 60.6%

Question: With `O=C(/C=C/c1cc(-c2ccc3c(c2)OCO3)n[nH]1)c1ccc2c(c1)OCO2` as the compound, how does the growth read?
Answer: 109%

Question: How did the growth turn out when `CCCOC(=O)n1cccc1` was run?
Answer: 116%

Question: With `CCN(CC)c1ccc(CNc2ccnc3ccccc23)cc1` as the compound, how does the growth read?
Answer: 80.4%

Question: For `COc1cccc(-c2cc3c(O)cc(C#N)cc3[nH]2)c1`, which growth is on record?
Answer: 97.8%

Question: Which growth does the source give for `Fc1ccccc1-c1nc(-c2nc3cc(Cl)c(Cl)cc3[nH]2)c2ccccn12` here?
Answer: 83.9%

Question: With `COc1cc(-c2nn(C(=O)NS(=O)(=O)c3ccccc3)cc2-c2ccncc2)ccc1Cl` as the compound, how does the growth read?
Answer: 91.8%

Question: For `COc1cc(NCCCCCN)c2ncccc2c1`, which growth is on record?
Answer: 114%

Question: With `Cn1c(=O)c2[nH]c(C3CC=CCC3)nc2n(C)c1=O` (stereo unspecified) as the compound, how does the growth read?
Answer: 117%

Question: Which growth does the source give for `O=C(/C=C/c1ccccc1)c1cccc(O)c1` here?
Answer: 104%

Question: `C=C[C@@H]1C[C@H](O)Cc2cc(F)ccc2N1` was tested. Which growth did it give?
Answer: 98.7%

Question: With `O=C(O)Cc1cccc(=O)c(O)c1C(=O)O` as the compound, how does the growth read?
Answer: 110%

Question: `O=C(O)COc1ccc(-c2cssc2=S)cc1` was tested. Which growth did it give?
Answer: 108%

Question: Which growth does the source give for `CC(C)CC1NC(C)(C)CO1` (stereo unspecified) here?
Answer: 111%

Question: With `CC(C)(C)N1CCC1C(N)=O` (stereo unspecified) as the compound, how does the growth read?
Answer: 114%

Question: `COc1cc(-c2nn(-c3cccc(NC(=O)c4cccc(C(F)(F)F)c4)c3)cc2-c2ccncc2)ccc1Cl` was tested. Which growth did it give?
Answer: 32.5%

Question: `Cc1ccc(Cc2c(C=O)nc(N)[nH]c2=O)c2ccccc12` was tested. Which growth did it give?
Answer: 104%

Question: With `Cn1cnc2c(N3CCN(C(=O)OCc4ccc5c(Cl)cc(Cl)c(O)c5n4)CC3)nc(Cl)nc21` as the compound, how does the growth read?
Answer: 68.5%

Question: For `COc1ccc(-c2c(N)n[nH]c2-c2cc(OC)c3c(c2)OCCO3)cc1`, which growth is on record?
Answer: 80.7%

Question: How did the growth turn out when `CCOC(=O)c1ccc2c(c1)c1c(C)c3cccnc3c(C)c1n2C` was run?
Answer: 85.3%

Question: `Cc1nc2ncccc2nc1Nc1ccc(S(=O)(=O)Nc2ccccn2)cc1` was tested. Which growth did it give?
Answer: 101%

Question: How did the growth turn out when `COc1ccc(C2=C(c3cc(OC)c(OC)c(OC)c3)C(=O)CC2)cc1` was run?
Answer: 47.7%

test system: SK-MEL-2 melanoma; experiment: as above; conditions: 10 µM unless noted

Question: With `COc1cc(-c2nn(-c3cccc(NC(=O)Nc4cc(C(F)(F)F)cc(C(F)(F)F)c4)c3)cc2-c2ccncc2)ccc1Cl` as the compound, how does the growth read?
Answer: -52.1% (active)

Question: How did the growth turn out when `COc1ccc(C(=O)c2cc(OC)c3c(c2)OCO3)cc1O` was run?
Answer: 71.7%

Question: Which growth does the source give for `CCOC(=O)NNC(=S)Nc1ccccc1` here?
Answer: 116%

Question: With `N#Cc1c(-c2ccccc2)nc(SCC(=O)N2CCN(c3ccccc3)CC2)[nH]c1=O` as the compound, how does the growth read?
Answer: 113%

Question: `C=C1c2nc3ccccc3n2C=C(c2ccc(Cl)cc2)N1Cc1ccccc1` was tested. Which growth did it give?
Answer: 69.7%

Question: `Cc1cc(C(C)(C)C)ccc1S` was tested. Which growth did it give?
Answer: 93.4%

Question: How did the growth turn out when `COc1ccc(CNCCCN2C(=O)c3ccc4c5c(ccc(c35)C2=O)C(=O)N(CCCNCCCCNCCCN)C4=O)c(OC)c1OC` was run?
Answer: -36.5% (active)

Question: With `NNc1cccc(/C=C/c2ccccc2)cc1=O` as the compound, how does the growth read?
Answer: 83.1%

Question: For `O=C(/C=C/c1cc(-c2ccc3c(c2)OCO3)n[nH]1)c1ccc2c(c1)OCO2`, which growth is on record?
Answer: 96.6%

Question: For `CCCOC(=O)n1cccc1`, which growth is on record?
Answer: 118%

Question: For `CCN(CC)c1ccc(CNc2ccnc3ccccc23)cc1`, which growth is on record?
Answer: 79.3%

Question: For `C=C(C)[C@@H]1CC[C@]2(C(=O)N3CCNCC3)CC[C@]3(C)[C@H](CC[C@@H]4[C@@]5(C)C/C(=C/c6ccncc6)C(=O)C(C)(C)[C@@H]5CC[C@]43C)[C@@H]12`, which growth is on record?
Answer: 107%

Question: For `Fc1ccccc1-c1nc(-c2nc3cc(Cl)c(Cl)cc3[nH]2)c2ccccn12`, which growth is on record?
Answer: 81.5%

Question: For `COc1cc(NCCCCCN)c2ncccc2c1`, which growth is on record?
Answer: 126%

Question: For `NC(=N\N=C/c1ccc(O)cc1)/C(N)=N\N=C/c1ccc(O)cc1`, which growth is on record?
Answer: 59%

Question: For `O=C(/C=C/c1ccccc1)c1cccc(O)c1`, which growth is on record?
Answer: 115%

Question: Which growth does the source give for `C=C[C@@H]1C[C@H](O)Cc2cc(F)ccc2N1` here?
Answer: 123%

Question: Which growth does the source give for `O=C(O)Cc1cccc(=O)c(O)c1C(=O)O` here?
Answer: 97.5%

Question: Which growth does the source give for `O=C(O)COc1ccc(-c2cssc2=S)cc1` here?
Answer: 90.8%

Question: Which growth does the source give for `c1ccc(-c2nnc(-c3ccccn3)s2)nc1` here?
Answer: 104%

Question: Which growth does the source give for `CC(C)CC1NC(C)(C)CO1` (stereo unspecified) here?
Answer: 113%

Question: How did the growth turn out when `CC(C)(C)N1CCC1C(N)=O` (stereo unspecified) was run?
Answer: 159%

Question: How did the growth turn out when `COc1ccc(-c2cnnn2-c2nonc2-n2cccc2)cc1OC` was run?
Answer: 38%

Question: Which growth does the source give for `O=C(O)C1CCCCN1c1nc(Cl)nc(Cl)n1` (stereo unspecified) here?
Answer: 104%

Question: For `COc1cc(-c2nn(-c3cccc(NC(=O)c4cccc(C(F)(F)F)c4)c3)cc2-c2ccncc2)ccc1Cl`, which growth is on record?
Answer: -38.6% (active)

Question: Which growth does the source give for `COc1ccc(-c2c(N)n[nH]c2-c2cc(OC)c3c(c2)OCCO3)cc1` here?
Answer: 64.8%

Question: How did the growth turn out when `CCOC(=O)c1ccc2c(c1)c1c(C)c3cccnc3c(C)c1n2C` was run?
Answer: 96%

Question: For `Cc1nc2ncccc2nc1Nc1ccc(S(=O)(=O)Nc2ccccn2)cc1`, which growth is on record?
Answer: 104%
